PubChem BioAssay
Where “and” joins values, the source holds several entries; their conditions need not be identical. Equal entries are not always repeated. Unmarked numbers belong to inactive results. Calls of active or inactive are those of the source.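 The calls were made as follows, unless noted: active = inhibition above 50%; inactive = the rest.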

Assay: antimalarial activity against Dd2 strain (AID 2302;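 active = growth inhibition above 50% at the single 2 µM test dose, taken to imply half-maximal potency below 2 µM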;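 also: 0% = DMSO untreated growth and 100% = chloroquine plus artemisinin killed control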)
Conditions: P. falciparum Dd2 in RBCs, LDH growth readout, 72 h; at 2 µM; active compounds read high

Structure (SMILES)	growth inhibition
CCCc1cn2c3c(cc(C(=O)N[C@@H](Cc4ccccc4)[C@H](O)CNC4CCCCC4)cc13)N(CC)S(=O)(=O)CC2	98% (active)
CC(C)CNCc1cccc(-c2cccc(CNCCCN3CCN(C)CC3)c2)c1	7%
CC(CCc1ccccc1)NCC(O)c1ccc2c(c1)S(=O)(=O)c1ccccc1N2 (configuration not stated)	4%

Assay: human hepatoma cell viability loss – ATP luminescence, cytotoxicity control for P. falciparum antimalarial project, primary screen (AID 2303);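 also: 0% = DMSO wells and 100% = digitonin-killed cells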
Conditions: HepG2 viability, 24-48 h, at 10 µM, active compounds read high

Structure (SMILES)	inhibition
COc1ccc(C(C(=O)NC2CCN(C[C@H](O)c3ccnc4ccc(OC)cc34)CC2)N2CCN(Cc3ccccc3)CC2)cc1 (some centres not stated)	18%
CS(=O)(=O)c1ccc2nc(NC(=O)c3csnn3)sc2c1	3%
O=C(/C=C/c1ccc(Cl)c(Cl)c1)NCCCCCN1CCCN(C(=O)Nc2cccc(F)c2)CC1	20%
Cn1ccnc1S(=O)(=O)CCNCc1ccc(-c2ccc3ncnc(Nc4ccc(OCc5cccc(F)c5)c(Cl)c4)c3c2)o1	-2%
Cc1ccccc1C1CCN(C2CCC(NC(=O)/C=C/c3cccc(F)c3)CC2)CC1 (configuration not stated)	46%
Cc1nc2ccccc2c(=O)n1NCc1ccc(Cl)c(Cl)c1	12%
CCNc1cc(C)nc(Nc2ccc(NS(=O)(=O)c3ccccc3)cc2)n1	41%
CCCCCCCc1ccc(-c2c(C)[nH]c(C)c(Cl)c2=O)cn1	-4%
O=C(C=Cc1cn(-c2ccccc2)nc1-c1cccs1)N1CCN(c2ccncc2)CC1	31%
O=C(Nc1ccc(C(F)(F)F)cc1)Nc1ccccc1N1CCNCC1	39%
CCC(CC(NCCCCNC(=O)c1ccc(NC(=O)c2ccc(Cl)cc2)cc1)c1ccccc1)c1ccccc1OC (configuration not stated)	23% and 10%
O=C(/C=C/c1ccc(Cl)c(Cl)c1)NCCCCCN1CCC(NC(=O)Nc2cccc(C(F)(F)F)c2)CC1	61% (active)
Cc1noc(C)c1-c1ccc2c(Nc3ccccc3C(C)(C)C)c(C(=O)NCc3ccc(OC(C)C)cc3)cnc2c1	-3%
FC(F)(F)c1cccc(CNCCCCCNCc2ccc(Cl)cc2)c1	13%
C[C@@H]1CN(c2nc(NCCc3ccc(O)cc3)nc(NCc3ccccc3-c3ccc(C(F)(F)F)cc3)n2)C[C@H](C)N1	24%
CC1(CCc2ccccc2)N=C(N)N=C(N)C1c1ccc(Cl)c(Cl)c1 (configuration not stated)	19%
CCN(CC)C(=NCCCCCCN=C(NC(N)=NCc1cccc(Cl)c1)N(CC)CC)NC(N)=NCc1cccc(Cl)c1	17%
Cc1nc(-c2ccc(-c3ccc(NC(=O)c4coc5ccc(N6C[C@@H](C)N[C@@H](C)C6)cc45)cc3)c(C)c2)no1	1%
COc1ccc(CCn2c(=N)c(C(=O)NCc3cccnc3)cc3c(=O)n4cccc(C)c4nc32)cc1	5%
O=C(NCC1CCN(Cc2ccc(F)cc2)C1)c1cc(-c2cccc(C(F)(F)F)c2)cs1 (configuration not stated)	38%

Structure (SMILES)	inhibition
c1ccc(COc2ccc(C3CCCCC3)cc2)nc1	0%
Clc1ccc2c(NCCNc3ccnc4cc(Cl)ccc34)ccnc2c1	6%
NC1=NC(c2ccccc2)(c2ccccc2)C(=O)N1CC1CCC1	17%
CCc1cn2c3c(cc(C(=O)N[C@@H](Cc4cc(F)cc(F)c4)[C@H](O)CNC4CC4)cc13)N(C)S(=O)(=O)CC2	3%
CCNc1cc(C(=O)N[C@@H](Cc2ccc(F)c(F)c2)[C@H](O)CNCc2cccc(OC)c2)cc(N2CCCCS2(=O)=O)c1	4%
CN(C)CCOc1cc(NC(=O)Nc2ccc(-c3ccncc3)c(C(F)(F)F)c2)ccc1Cl	36%
COc1c(C2CCN(CCCCNC(=O)c3noc(-c4ccc(C#N)cc4)n3)CC2)ccc2c1CCCC2	32%
CC1(C)N=C(N)N=C(N)N1OCCCCOc1ccccc1	60% (active)
O=C(Nc1cccc(-c2cccc(-c3nc4ccccc4[nH]3)c2)c1)N[C@@H]1C[C@H]1c1ccccc1	40% and 8%
COc1cc(F)c2ncc(Cl)c([C@H](O)CN3CCC(NCc4cc5c(cn4)OCCO5)CC3)c2c1	10%
CN1CCCN(Cc2ccc(-c3cccc(NC(=O)c4ccc(F)cc4)c3)cc2)CC1	29%
COc1cccc(CNC(=O)c2cnc(N3CCN(c4ccncc4)CC3)c(Cl)c2)c1	25%
COc1ccc(CNCc2ccccc2)cc1-c1ccc(S(=O)(=O)NCCN2CCCC2)cc1	38%
O=C(Nc1cc(Cl)c(Cl)cc1NC(=O)c1cccc(-c2ccccc2)c1O)c1cccc(-c2ccccc2)c1O	79% (active)
CCc1c(C)nc2nc(Cc3cccc(F)c3)nn2c1N1CCN(c2ccccn2)CC1	-4%
Cn1ncc2c3c(CCN4CCC(NCc5cc6c(cn5)OCCO6)CC4)c(Cl)cnc3ccc21	1%
CCCc1cn2c3c(cc(C(=O)N[C@@H](Cc4ccccc4)[C@H](O)CNC4CCCCC4)cc13)N(CC)S(=O)(=O)CC2	2%
CC(C)CNCc1cccc(-c2cccc(CNCCCN3CCN(C)CC3)c2)c1	5%
CC(CCc1ccccc1)NCC(O)c1ccc2c(c1)S(=O)(=O)c1ccccc1N2 (configuration not stated)	17%
